Assay outcomes as filed in PubChem.
Sampled rows, rich in hits. Any-hit rate of the full collection: about 3.6%.
NTMT1 inhibitor = Primary qHTS for Inhibitors of N-terminal methyltransferase 1 (NTMT1): MTaseGlo Assay | Potency, µM (doses to about 114 µM), inactives show at the top dose activity change, negative = inhibition, actives largely listed as inhibitors | 59,000 tested, 2.5% active | NTMT1 MTase-Glo SAH luminescence, purified enzyme;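 also: potency is read from the fitted curve at half-maximal effect; plate controls were DMSO vehicle for no effect and no enzyme for full effect; nearly all actives have a fitted effect of over 65% in size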
DRV1 agonist = qHTS for Agonists of Human Resolvin D1 Receptor DRV1; 48,000 tested, 2.5% active; AID 1346428, 2018; activation, % at 76.9 µM; CHO-K1 GPR32 beta-arrestin PathHunter luminescence, 90 min; zero percent set by DMSO-only wells; Probable G-protein coupled receptor 32 (Homo sapiens), O75388;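 active = activation of at least 60% and not above a set upper limit, about 1 call in 100 departs from these limits; inconclusive = activation of 40% to 60%, or above that upper limit; inactive = activation under 40%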; also: 0% is about no effect
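Luminescent readout of beta-Gal complementation quantifies ligand-induced beta-arrestin association with GPR32 in CHO-K1 cells; 90 min compound incubation at 37 °C, detection 1 h at room temperature.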
GALK inh = qHTS Assay for Inhibitors of Human Galactokinase (GALK): NCGC Sytravon Library Screen | recombinant GALK, Kinase-Glo ATP luminescence, 1 h | AID 1347072, 2019 | Potency, µM (titrated, usually from 57.5 µM), inactives show at the top dose activity, negative = inhibition, actives largely listed as inhibitors | 44,000 tested, under 10 active;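 also: plate controls were full GALK reaction for no effect and reaction lacking GALK for full effect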
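Compounds were pinned into ATP buffer, then GALK-galactose mix was added (final 5 nM enzyme, 35 uM ATP, 100 uM galactose, pH 8.0). After 1 h at room temperature, Kinase-Glo Plus was added and luminescence read.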
GALC G270D up = A Novel Cell-Based Assay to Identify Small Molecules for B -Galactocerebrosidase; P54803; 145M-Twi-hGALC-G270D cells (Twitcher mouse brain line with human GALC G270D), HMU-beta-Gal fluorescence, 48 h; Potency, µM (top dose mostly 57.5 µM), hits mostly activators; 45,000 tested, 0.1% active; AID 1159614, 2016; also: potency is read from the fitted curve at half-maximal effect; 0% is about no effect; nearly all actives have a fitted effect of over 65% in size
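Brain-derived Twitcher mouse 145M-Twi cells stably expressing human GALC-G270D or wild-type GALC, treated live, then residual GALC activity read by fluorescence of HMU-b-Gal substrate (0.1 mM final) in citrate-phosphate buffer pH 5.2 with sodium taurocholate. Signal increase indicates enhancement.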
B2AR arrestin ag = qHTS assay of beta-arrestin-biased ligands of beta2-adrenergic receptor: NCGC Sytravon Library Screen. HTLA Tango cells, beta-arrestin recruitment, luciferase luminescence, 18 h. Potency, µM (top dose mostly 46.1 µM), actives largely listed as activators. AID 1347077, 2019. 44,000 tested, under 10 active;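 also: potency is read from the fitted curve at half-maximal effect; 0% = DMSO and full agonism = EC100 isoproterenol or metaproterenol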
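Tango cells expressing recombinant beta2-AR and beta-arrestin were treated with compounds (up to 46 microM titration) in DMEM with 1% FBS for 18 hr at 37 degrees C. Beta-arrestin recruitment drove tTA-dependent luciferase, read by luminescence; curves were fitted and classed.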
Sfp qHTS opt = qHTS Assay for Inhibitos of Bacillus subtilis Sfp phosphopantetheinyl transferase (PPTase): Chemistry Optimization Followup. 230 tested, 78% active. purified Sfp PPTase enzyme activity, qHTS. Potency, µM (highest dose often 114 µM), for the others: top-dose activity change, negative = inhibition, actives largely listed as inhibitors. shares compounds with NTMT1 inhibitor
HM489 growth = qHTS for Inhibitos of Bacillus subtilis Sfp phosphopantetheinyl transferase (PPTase): Chemistry Optimization Followup in B. Subtilis HM489; shares compounds with NTMT1 inhibitor; B. subtilis HM489 (acpS-) growth, BacTiter-Glo, 5 h; Potency, µM (highest dose often 114 µM), inactives show at the top dose activity change, negative = inhibition, actives largely listed as inhibitors; 220 tested, 50% active; AID 540353, 2011
Sfp PPTase gel = Gel-Based Assay for Inhibitos of Bacillus subtilis Sfp phosphopantetheinyl transferase (PPTase): Chemistry Optimization Followup | shares compounds with NTMT1 inhibitor | purified Sfp PPTase, gel-based product detection | Potency, µM (highest dose often 250 µM), for the others: at the highest dose activity change, negative = inhibition, hits mostly inhibitors | 220 tested, 54% active | AID 540355, 2011
Sfp inh gel = qHTS Assay for Inhibitors of Bacillus subtilis Sfp phosphopantetheinyl transferase (PPTase): Gel Based Assay; shares compounds with NTMT1 inhibitor; purified Sfp PPTase, gel-based product detection; Potency, µM (doses to about 250 µM), for inactives: top-dose activity change, negative = inhibition, usual class: inhibitors; 45 tested, 90% active
Sfp inh SAR2 = qHTS Assay for Inhibitors of Bacillus subtilis Sfp phosphopantetheinyl transferase (PPTase): SAR Round 2. shares compounds with NTMT1 inhibitor. purified Sfp enzyme, PPTase activity, qHTS. Potency, µM (doses to about 57.1 µM), without a hit: at the top dose activity change, negative = inhibition, actives largely listed as inhibitors. 230 tested, 87% active
hGST A1-1 inh = qHTS Assay for Inhibitors of Bacillus subtilis Sfp phosphopantetheinyl transferase (PPTase): SAR in hGST A1-1. hGST A1-1 enzyme activity counter-screen, qHTS. AID 602391, 2012. Potency, µM (titrated, usually from 114 µM), without a hit: at the top dose activity change, negative = inhibition, hits mostly inhibitors. 55 tested, under 10 active. shares compounds with NTMT1 inhibitor
HSD17B4 counter = Extended Characterization of HPGD Inhibitors: Counterscreen Against HSD17b4; shares compounds with NTMT1 inhibitor; purified HSD17B4, estradiol/NAD+, NADH fluorescence; Potency, µM (top dose mostly 57.1 µM), inactives show at the top dose activity change, negative = inhibition, usual class: inhibitors; 230 tested, 10% active; AID 743187, 2013
ALDH1A1 counter = Extended Characterization of HPGD Inhibitors: Counterscreen Against ALDH1A1 | shares compounds with NTMT1 inhibitor | recombinant ALDH1A1, NADH fluorescence, propionaldehyde/NAD+ | Potency, µM (doses to about 57.1 µM), inactives show top-dose activity change, negative = inhibition, hits mostly inhibitors | 230 tested, 93% active
Target sequence (P00352 whole entry, looked up): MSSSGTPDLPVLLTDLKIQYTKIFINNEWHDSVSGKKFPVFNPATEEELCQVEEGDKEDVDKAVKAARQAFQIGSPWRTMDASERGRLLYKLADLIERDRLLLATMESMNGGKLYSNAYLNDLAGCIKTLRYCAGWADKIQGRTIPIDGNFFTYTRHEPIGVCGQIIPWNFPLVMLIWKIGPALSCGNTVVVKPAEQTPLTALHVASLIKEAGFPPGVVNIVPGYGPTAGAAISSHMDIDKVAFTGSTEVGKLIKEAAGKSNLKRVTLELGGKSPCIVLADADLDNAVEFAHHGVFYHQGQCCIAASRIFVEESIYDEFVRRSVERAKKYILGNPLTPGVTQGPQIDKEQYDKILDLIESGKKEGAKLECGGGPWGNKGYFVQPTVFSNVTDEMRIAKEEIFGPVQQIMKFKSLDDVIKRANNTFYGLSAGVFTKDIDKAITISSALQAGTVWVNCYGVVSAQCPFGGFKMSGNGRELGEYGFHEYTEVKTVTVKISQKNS
NNMT counter = Counterscreen qHTS for Inhibitors of N-terminal methyltransferase 1 (NTMT1): NNMT MTaseGlo assay; shares compounds with NTMT1 inhibitor; NNMT MTase-Glo luminescence, SAH detection; Potency, µM (top dose mostly 57.1 µM), without a hit: top-dose activity, negative = inhibition, hits mostly inhibitors; 120 tested, 10% active; AID 1645878, 2021
Target sequence (P40261 whole entry, looked up): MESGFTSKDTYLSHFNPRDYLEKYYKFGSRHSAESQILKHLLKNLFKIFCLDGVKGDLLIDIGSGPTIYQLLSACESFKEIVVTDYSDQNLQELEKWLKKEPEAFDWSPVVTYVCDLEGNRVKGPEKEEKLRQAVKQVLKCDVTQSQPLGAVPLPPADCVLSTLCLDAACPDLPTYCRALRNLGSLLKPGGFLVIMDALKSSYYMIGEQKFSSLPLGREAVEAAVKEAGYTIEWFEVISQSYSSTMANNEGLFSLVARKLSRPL
Starred values were filed as active, the others as inactive; i = inactive; ? = inconclusive; . = not tested or not shown; [ ] = remark or other dose. Unless noted, calls follow the shape of the dose curve; as a rule, active = well fitted curve in the direction sought with a large enough effect; inconclusive = small, poorly fitted or top-dose-only effect, or another doubt; inactive = no such curve, though single readings can be large; an effect the other way counts as inactive or inconclusive.

SMILES | NTMT1 inhibitor | DRV1 agonist | GALK inh | GALC G270D up | B2AR arrestin ag | Sfp qHTS opt | HM489 growth | Sfp PPTase gel | Sfp inh SAR2 | HSD17B4 counter | ALDH1A1 counter | NNMT counter | others
CC(=O)N1c2ccc(-c3ccc(C(=O)O)cc3)cc2C(Nc2ccc(Cl)cc2)CC1C (stereo not given) | 1.2%[57.5 µM] | . | . | . | . | . | . | . | . | . | . | .
CCOC(=O)c1c(C)[nH]c(C)c1S(=O)(=O)N1CCC(C(=O)Nc2cc(C)ccn2)CC1 | -5.5% | -1.7 | 0.4% | i | i | . | . | . | . | . | . | .
CCOc1ccc(Cc2nc(-c3c(C)nc4ccccn34)cs2)cc1 | ? | . | . | . | . | . | . | . | . | . | . | ?
CCS(=O)(=O)N1CCc2cc(C(=O)Nc3cc(C)cc(C)c3)ccc21 | -5.6% | -6.0 | -0.2% | i | i | . | . | . | . | . | . | .
Cc1ccc(CNC(=O)c2cc3c(s2)-c2ccccc2SC3)cc1 | -8.2% | -15.2 | 3.3% | i | i | . | . | . | . | . | . | .
COc1cc2c(NC3CCN(C(C)C)CC3)nc(N3CCCN(c4ccccc4)CC3)nc2cc1OCCCN1CCCC1 | . | . | . | . | . | . | . | . | . | . | . | -11.2%
Cc1cc(C)nc(NC(=S)N2CCN(c3nc4ccccc4s3)CC2)c1 | ? | . | . | . | . | 0.373µM* | ? | 10µM* | 0.91µM* | -14.6% | 8.57µM* | .
Cc1cc(C)nc(NC(=S)N2CCN(c3nccc4ccccc34)CC2)c1 | ? | . | . | . | . | 2.64µM* | ? | -63.1% | 9.13µM* | -22.8% | 9.61µM* | .
CC(=O)N1CCN(C(=S)Nc2cc(C)ccn2)CC1 | ? | . | . | . | . | 33.2µM* | ? | 12.6µM* | 6.46µM* | -9.0% | 12.1µM* | .
Cc1cc2n(n1)CCC(=O)N2Cc1ccc(C(=O)Nc2cccc(C(F)(F)F)c2)cc1 | -18.6% | 27.8 | 0.3% | i | i | . | . | . | . | . | . | .
CCOC(=O)c1[nH]c(C)c(C(=O)NCc2ccc(F)cc2)c1C | -1.8% | 11.4 | ? | i | i | . | . | . | . | . | . | .
Cc1ccnc(N(C)C(=S)N2CCN(c3cccc(C(F)(F)F)c3)CC2)c1 | -5.5% | . | . | . | . | ? | ? | ? | ? | -17.8% | 19.2µM* | .
COc1ccccc1Nc1nn2c(=O)c3ccc(C(=O)NC4CCCCC4)cc3nc2s1 | 16.5% | 13.3 | -0.6% | i | i | . | . | . | . | . | . | .
C=C1CCC2C(C(C)(C)O)CCC2(C)CC(O)C(=C)CCC1O (stereo not given) | 8.6%[29.8 µM] | . | . | . | . | . | . | . | . | . | . | .
Cc1ccnc(NC(=S)N2CCN(c3ccc(Cl)c(Cl)c3)CC2)c1 | ? | . | . | . | . | 1.18µM* | 2.64µM* | -63.4% | 0.73µM* | -10.3% | 2.41µM* | .
Cc1cc(C)n2ncc(C(=O)Nc3ccc(C#N)cc3)c2n1 | 14.1% | . | . | . | . | . | . | . | . | . | . | .
Cc1cc(C)nc(NC(=S)N2CCN(c3ccc(Cl)nn3)CC2)c1 | ? | . | . | . | . | 11.8µM* | 20.7% | ? | 3.63µM* | -18.5% | 19.2µM* | .
Cc1ccnc(NC(=S)N2CCN(c3cccc(N(C)C)c3)CC2)c1 | -25.1% | . | . | . | . | 9.37µM* | 37.3µM* | 1.26µM* | 5.76µM* | ? | 1.71µM* | . | Sfp inh gel=8.5µM*;hGST A1-1 inh=?
Cc1cc(C)nc(NC(=S)N2CCN(c3nsc4ccccc34)CC2)c1 | ? | . | . | . | . | 3.73µM* | ? | 6.31µM* | 1.02µM* | -9.9% | 21.5µM* | .
CCOP(=O)(Cc1ccc(C(=O)Nc2ccc(Br)cc2C#N)cc1)OCC | 13.4%[29.8 µM] | . | . | . | . | . | . | . | . | . | . | .
